# Laboratory results: the supplement of paper PMC8728848
# The entries come from a sample that favours the strongest signals as a whole.
# B1: BC2L-D C-terminal domain (Burkholderia cenocepacia), Q39MQ9_BURS3 (protein)
# chain: LVIVDAVTLLSAYPEASRDPAAPTVIDGRHLYVVSPGDAAQLGHNDSRLFTGLSPGDQLHLRETALALRAEVSVLFIRFALKDAGIVAPIELEVRDAATAVPDADDLLHPSCRPLKDHYWRSDVLAAGATTCTADFAVCDRDGTVSGYFRWETSIEIAGSQPDTKQPGFKPSSDRNGNFSLPPNTAFKAIFYANAADRQDLKLFIDDAPEPAATFVGNSEDGVRLFTLNSKGGKIRIEASANGRQSATDARLAPLSAGDTVWLGWLGAEDGADADYNDGIVILQWPIT
# What was measured:
# Experiment in all cases: glycan array binding signal (z-score within array); higher = stronger binding
# Details in all cases: glycan notation: IUPAC condensed, linker removed
# [1] = target: Fuc(a1-2)Gal(b1-3)GalNAc(a1-3)[Fuc(a1-2)]Gal(b1-4)Glc
# How it was run: (§1)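 Arrays were curated from the Consortium for Functional Glycomics database, 3228 in total, and kept only where the protein sequence was available. Binding is expressed as a within-array Z-score. This score was averaged across arrays of the same protein sequence at different concentrations or buffers and across linkers, and negative values can be read as non-binding.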
# [2] = target: Fuc(a1-2)Gal(b1-3)GalNAc(b1-4)[Neu5Ac(a2-3)]Gal(b1-4)Glc
# How it was run: as §1
# Fuc(a1-2)Gal(b1-3)GlcNAc = target: Fuc(a1-2)Gal(b1-3)GlcNAc
# How it was run: as §1
# [3] = target: Fuc(a1-2)Gal(b1-3)GlcNAc(b1-3)GalNAc
# How it was run: as §1
# [4] = target: Fuc(a1-2)Gal(b1-4)GlcNAc(b1-2)[Fuc(a1-2)Gal(b1-4)GlcNAc(b1-4)]Man(a1-3)[Fuc(a1-2)Gal(b1-4)GlcNAc(b1-2)Man(a1-6)]Man(b1-4)GlcNAc(b1-4)GlcNAc
# How it was run: as §1
# [5] = target: Fuc(a1-2)Gal(b1-4)GlcNAc6S
# How it was run: as §1
# [6] = target: Fuc(a1-2)Gal(b1-4)[Fuc(a1-3)]GlcNAc(b1-2)[Fuc(a1-2)Gal(b1-4)[Fuc(a1-3)]GlcNAc(b1-4)]Man(a1-3)[Fuc(a1-2)Gal(b1-4)[Fuc(a1-3)]GlcNAc(b1-2)Man(a1-6)]Man(b1-4)GlcNAc(b1-4)GlcNAc
# How it was run: as §1
# [7] = target: Fuc(a1-2)[Gal(a1-3)]Gal(b1-4)GlcNAc(b1-2)Man(a1-3)[Fuc(a1-2)[Gal(a1-3)]Gal(b1-4)GlcNAc(b1-2)Man(a1-6)]Man(b1-4)GlcNAc(b1-4)GlcNAc
# How it was run: as §1
# [8] = target: Fuc(a1-2)[GalNAc(a1-3)]Gal(b1-3)GalNAc(a1-3)[Fuc(a1-2)]Gal(b1-4)GlcNAc
# How it was run: as §1
# [9] = target: Fuc(a1-2)[GalNAc(b1-3)]Gal
# How it was run: as §1
# [10] = target: Fuc(a1-3)[Gal(b1-4)]GlcNAc(b1-3)GalNAc
# How it was run: as §1
# [11] = target: Fuc(a1-3)[Gal(b1-4)]GlcNAc(b1-4)Gal(b1-4)[Fuc(a1-3)]GlcNAc(b1-4)Gal(b1-4)[Fuc(a1-3)]GlcNAc
# How it was run: as §1
# [12] = target: Fuc(a1-3)[Gal(b1-4)]GlcNAc(b1-6)[Gal(b1-3)GlcNAc(b1-3)]Gal(b1-4)Glc
# How it was run: as §1
# Fuc(b1-3)GlcNAc = target: Fuc(b1-3)GlcNAc
# How it was run: as §1
# [13] = target: Gal(a1-3)Fuc(a1-2)Gal(b1-4)GlcNAc(b1-3)[Gal(a1-3)Fuc(a1-2)Gal(b1-4)GlcNAc(b1-6)]GalNAc
# How it was run: as §1
# Gal(b1-3)Gal = target: Gal(b1-3)Gal
# How it was run: as §1
# [14] = target: Gal(b1-3)[Fuc(a1-4)]GlcNAc(b1-3)Gal(b1-4)GlcNAc
# How it was run: as §1
# [15] = target: Gal(b1-4)GalNAc(a1-3)[Fuc(a1-2)]Gal(b1-4)GlcNAc
# How it was run: as §1
# [16] = target: Gal(b1-4)GlcNAc(b1-2)Man(a1-3)[Man(a1-6)]Man(b1-4)GlcNAc(b1-4)GlcNAc
# How it was run: as §1
# [17] = target: Gal(b1-4)GlcNAc(b1-3)Gal(b1-4)GlcNAc(b1-3)Gal(b1-4)GlcNAc
# How it was run: as §1
# [18] = target: Gal(b1-4)GlcNAc(b1-3)Gal(b1-4)[Fuc(a1-3)GlcNAc(b1-6)]Gal(b1-4)Glc
# How it was run: as §1
# [19] = target: Gal(b1-4)GlcNAc(b1-6)GalNAc
# How it was run: as §1
# Gal4S6S(b1-4)GlcNAc = target: Gal4S6S(b1-4)GlcNAc
# How it was run: as §1
# GalNAc(b1-3)Gal = target: GalNAc(b1-3)Gal
# How it was run: as §1
# [20] = target: GlcNAc(b1-3)Gal(b1-4)GlcNAc
# How it was run: as §1
# GlcNAc(b1-3)Man = target: GlcNAc(b1-3)Man
# How it was run: as §1
# Kdn(a2-3)Gal(b1-3)GlcNAc = target: Kdn(a2-3)Gal(b1-3)GlcNAc
# How it was run: as §1
# [21] = target: Man(a1-2)Man(a1-2)Man(a1-6)[Man(a1-3)]Man
# How it was run: as §1
# [22] = target: Man(a1-2)Man(a1-3)[Man(a1-2)Man(a1-6)]Man(a1-6)[Man(a1-2)Man(a1-2)Man(a1-3)]Man
# How it was run: as §1
# [23] = target: Man(a1-2)Man(a1-6)[Man(a1-3)]Man(a1-6)[Man(a1-2)Man(a1-2)Man(a1-3)]Man
# How it was run: as §1
# [24] = target: Man(a1-2)Man(a1-6)[Man(a1-3)]Man(a1-6)[Man(a1-2)Man(a1-2)Man(a1-3)]Man(b1-4)GlcNAc(b1-4)GlcNAc
# How it was run: as §1
# Man(a1-3)[Man(a1-6)]Man = target: Man(a1-3)[Man(a1-6)]Man
# How it was run: as §1
# [25] = target: Man(a1-3)[Man(a1-6)]Man(a1-6)[Man(a1-2)Man(a1-3)]Man(b1-4)GlcNAc(b1-4)GlcNAc
# How it was run: as §1
# [26] = target: Man(a1-3)[Man(a1-6)]Man(a1-6)[Man(a1-3)]Man
# How it was run: as §1
# [27] = target: Man(a1-3)[Man(a1-6)]Man(a1-6)[Man(a1-3)]Man(b1-4)GlcNAc(b1-4)GlcNAc
# How it was run: as §1
# [28] = target: Neu5Ac(a2-3)Gal(b1-3)GalNAc(b1-4)[Neu5Ac(a2-8)Neu5Ac(a2-3)]Gal(b1-4)Glc
# How it was run: as §1
# Neu5Ac(a2-3)Gal(b1-4)Glc = target: Neu5Ac(a2-3)Gal(b1-4)Glc
# How it was run: as §1
# [29] = target: Neu5Ac(a2-3)Gal(b1-4)[Fuc(a1-3)]GlcNAc6S
# How it was run: as §1
# [30] = target: Neu5Ac(b2-6)Gal(b1-4)GlcNAc
# How it was run: as §1
# [31] = target: Neu5Gc(a2-3)Gal(b1-4)[Fuc(a1-3)]GlcNAc
# How it was run: as §1
binder,measurement,setting,value
B1,glycan array binding signal (z-score),[1],-0.158
same,glycan array binding signal (z-score),[2],0.376
same,glycan array binding signal (z-score),Fuc(a1-2)Gal(b1-3)GlcNAc,0.536
same,glycan array binding signal (z-score),[3],-0.16
same,glycan array binding signal (z-score),[4],-0.137
same,glycan array binding signal (z-score),[5],0.114
same,glycan array binding signal (z-score),[6],-0.147
same,glycan array binding signal (z-score),[7],-0.167
same,glycan array binding signal (z-score),[8],-0.169
same,glycan array binding signal (z-score),[9],-0.242
same,glycan array binding signal (z-score),[10],-0.164
same,glycan array binding signal (z-score),[11],0.024
same,glycan array binding signal (z-score),[12],-0.165
same,glycan array binding signal (z-score),Fuc(b1-3)GlcNAc,-0.241
same,glycan array binding signal (z-score),[13],-0.159
same,glycan array binding signal (z-score),Gal(b1-3)Gal,-0.242
same,glycan array binding signal (z-score),[14],-0.137
same,glycan array binding signal (z-score),[15],-0.242
same,glycan array binding signal (z-score),[16],0.676
same,glycan array binding signal (z-score),[17],-0.242
same,glycan array binding signal (z-score),[18],-0.165
same,glycan array binding signal (z-score),[19],-0.2
same,glycan array binding signal (z-score),Gal4S6S(b1-4)GlcNAc,-0.243
same,glycan array binding signal (z-score),GalNAc(b1-3)Gal,-0.243
same,glycan array binding signal (z-score),[20],-0.241
same,glycan array binding signal (z-score),GlcNAc(b1-3)Man,-0.243
same,glycan array binding signal (z-score),Kdn(a2-3)Gal(b1-3)GlcNAc,-0.242
same,glycan array binding signal (z-score),[21],5.14
same,glycan array binding signal (z-score),[22],4.23
same,glycan array binding signal (z-score),[23],5.62
same,glycan array binding signal (z-score),[24],6.24
same,glycan array binding signal (z-score),Man(a1-3)[Man(a1-6)]Man,4.31
same,glycan array binding signal (z-score),[25],6.86
same,glycan array binding signal (z-score),[26],5.02
same,glycan array binding signal (z-score),[27],3.67
same,glycan array binding signal (z-score),[28],-0.154
same,glycan array binding signal (z-score),Neu5Ac(a2-3)Gal(b1-4)Glc,-0.248
same,glycan array binding signal (z-score),[29],-0.244
same,glycan array binding signal (z-score),[30],-0.248
same,glycan array binding signal (z-score),[31],-0.236
